The text below walks through data of PubChem BioAssay (Tox21).

Results filed as inconclusive are left out. Where a call stands in place of a potency, no number is given. Calls of active or inactive are those of the source. Calls come from the whole dose curve; as a rule, active = well fitted activation curve with a large enough effect; inconclusive = small, poorly fitted or top-dose-only effect; inactive = flat fitted curve, though single readings scatter.

A short description of this experiment: qHTS assay to identify small molecule phospholipidosis (PLD) inducers (AID 1259344). The note with it: HepG2 phospholipidosis, LipidTOX Red imaging, 24 h; series mostly up to 38.3 µM. The method, boiled down: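 Read-out is LipidTOX Red fluorescence (ex 595/em 615) imaged in HepG2 cells after 24 h compound exposure at 37 C, with Hoechst nuclear counterstain (ex 352/em 461) allowing per-cell normalisation.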
Background: In qHTS, concentration-response curves come from the screen itself.
`O=C(O)[C@H]1CN(C/C=C/P(=O)(O)O)CCN1`: the Potency result is “inactive”. The entry for `CO/N=C(\C(=O)N[C@@H]1C(=O)N2C(C(=O)O)=C(COC(C)=O)CS[C@H]12)c1csc(N)n1` (stereo in doubt) is “inactive”; for `CN(Cc1ccccc1)Cc1ccccc1` it is “inactive”; for `COc1ccc(/C=N/NC(=O)c2ccncc2)c(C(=O)O)c1OC` it is “inactive”. For the compound `CC[C@H]1OC(=O)C[C@@H](O)[C@H](C)[C@@H](O[C@@H]2O[C@H](C)[C@@H](O)[C@H](N(C)C)[C@H]2O)[C@@H](CCN2C[C@H](C)C[C@H](C)C2)C[C@@H](C)C(=O)/C=C/C(C)=C/[C@@H]1CO[C@@H]1O[C@H](C)[C@@H](O)[C@@H](OC)[C@H]1OC`, the Potency entry was “inactive”. Consider `CC/C=C\C/C=C\C/C=C\C/C=C\C/C=C\CCCC(=O)O`, for which the Potency result was “inactive”. The entry for `CC(C)=CCC/C(C)=C/CC/C(C)=C/CC/C(C)=C/CC1=C(C)C(=O)c2ccccc2C1=O` is “inactive”; for `CC1(C)S[C@@H]2[C@H](NC(=O)[C@@H](NC(=O)N3CCNC3=O)c3ccccc3)C(=O)N2[C@H]1C(=O)O` it is “inactive”; for `CC(=O)NC[C@H]1CN(c2ccc(N3CCOCC3)c(F)c2)C(=O)O1` it is “inactive”. The entry for `NS(=O)(=O)c1cc(Cl)c(Cl)c(S(N)(=O)=O)c1` is “inactive”; for `CN(C)CCC(O)(c1ccccc1)c1ccccc1Cl` (stereo not given) it is “inactive”. The entry for `C[C@@H]1C(=O)NC2=Nc3cccc(Cl)c3CN21` is “inactive”; for `FC(F)(F)COCC(F)(F)F` it is “inactive”; for `COC(=O)C[C@](O)(CCCC(C)(C)O)C(=O)O[C@@H]1C(OC)=CC23CCCN2CCc2cc4c(cc2[C@H]13)OCO4` (stereo not given in full) it is “inactive”. `O=C(O)c1cc2cc(Cc3cccnc3)ccc2o1`: the Potency entry was “inactive”. The entry for `CC(C)CCC[C@@H](C)[C@H]1CC[C@H]2[C@@H]3CC=C4C[C@@H](O)CC[C@]4(C)[C@H]3CC[C@]12C` is “inactive”; for `NCC(O)CC(=O)O` (stereo not given) it is “inactive”; for `CCCC(CCC)C(=O)OC1C[C@H]2CC[C@@H](C1)[N+]2(C)C` (stereo not given in full) it is “inactive”. The entry for `CNCC(=O)N[C@@H](CCCN=C(N)N)C(=O)N[C@H](C(=O)N[C@@H](Cc1ccc(O)cc1)C(=O)N[C@H](C(=O)N[C@@H](Cc1cnc[nH]1)C(=O)N1CCC[C@H]1C(=O)N[C@@H](C)C(=O)O)C(C)C)C(C)C` is “inactive”.

For the compound `COC(=O)[C@H]1[C@H]2C[C@H]3c4[nH]c5ccccc5c4CCN3C[C@H]2CC[C@@H]1O`, the Potency entry is “inactive”. The entry for `CCC(=O)OC(OP(=O)(CCCCc1ccccc1)CC(=O)N1C[C@H](C2CCCCC2)C[C@H]1C(=O)O)C(C)C` (stereo not given in full) is “inactive”. On to `Nc1nc(NC2CC2)c2ncn([C@@H]3C=C[C@@H](CO)C3)c2n1`, for which the Potency entry is “inactive”.

With `CO[C@H]1C[C@H](O[C@H]2[C@H](C)[C@@H](O[C@@H]3O[C@H](C)C[C@H](N(C)C)[C@H]3O)[C@@H](C)C[C@]3(CO3)C(=O)[C@H](C)[C@@H](O)[C@@H](C)[C@@H](C)OC(=O)[C@@H]2C)O[C@@H](C)[C@@H]1O`, the Potency entry is “inactive”. With `O=C(O)c1cc(=O)c2c3nc4ccccc4oc-3cc(=O)c2[nH]1`, the Potency result is “inactive”. The entry for `C[C@@H]1O[C@@H]1P(=O)(O)O` is “inactive”; for `CN=C(N)NCCC[C@H](N)C(=O)O` it is “inactive”.

Regarding `COc1ccc([C@@H]2CC(=O)c3c(O)cc(O[C@@H]4O[C@H](CO[C@@H]5O[C@@H](C)[C@H](O)[C@@H](O)[C@H]5O)[C@@H](O)[C@H](O)[C@H]4O)cc3O2)cc1O`, the Potency result is “inactive”. The entry for `CCN(CC)C(=S)S` is “inactive”; for `O=C(CCCN1CCN2CCCC2C1)c1ccc(F)cc1` (stereo not given) it is “inactive”; for `OCl` it is “inactive”. Regarding `CC(C)(O/N=C(\C(=O)N[C@@H]1C(=O)N2C(C(=O)[O-])=C(C[n+]3ccccc3)CS[C@H]12)c1csc(N)n1)C(=O)O`, the Potency result is “inactive”. The entry for `CCCCCCCCCCCCCC(=O)OCC(COP(=O)([O-])OCC[N+](C)(C)C)OC(=O)CCCCCCCCCCCCC` (stereo not given) is “inactive”. Consider `CO/N=C(\C(=O)N[C@@H]1C(=O)N2C(C(=O)O)=C(CSc3cnns3)CS[C@H]12)c1csc(N)n1`, for which the Potency result was “inactive”.

For the compound `CC12CCC(C[N+](C)(CCC[N+](C)(C)C)C1)C2(C)C` (stereo not given), the Potency result is “inactive”. The entry for `N[C@H](C(=O)O)[C@@H]1CC(Cl)=NO1` is “inactive”. Take `O=C(O)c1ccccn1`: the Potency entry was “inactive”. The entry for `CC(C)(COP(=O)(O)OP(=O)(O)OC[C@H]1O[C@@H](n2cnc3c(N)ncnc32)[C@H](O)[C@@H]1OP(=O)(O)O)C(O)C(=O)NCCC(=O)NCCS` (stereo not given in full) is “inactive”; for `CC1CCCC(C)N1NC(=O)c1ccc(Cl)c(S(N)(=O)=O)c1` (stereo not given) it is “inactive”; for `COc1ccc(/C=C/C(=O)Nc2ccccc2C(=O)O)cc1OC` it is “inactive”.

For `CCN(CC)CCOC[C@H]1O[C@@H](O)[C@H](OCCN(CC)CC)[C@@H](O)[C@@H]1O`, the Potency result is “inactive”.
